TRPML1 inh: qHTS for Inhibitors of the Human Mucolipin Transient Receptor Potential 1 (TRPML1); activity change, negative = inhibition, % (concentration not given with the values); TRPML1-inducible cells, Ca2+ dye fluorescence, FDSS; hits give low values; inhibition of EC80 agonist-evoked calcium signal; 0.02% of 390,000 active; in the data active = activity change below about -50%; inconclusive = between about -30% and that limit;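 also: stimulus is agonist 54-4 at its EC80 concentration; % is scaled to controls: 0 for no effect and ±100 for the full control effect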
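TRPML1-DL cells, Tet-induced overnight (~16 h, 37 °C) at 1,500 cells/well, were loaded with Ca8 no-wash dye plus quencher for 45-90 min at room temperature. Compounds were pinned during FDSS kinetic reading; agonist 54-4 at EC80 (4 uM final) then added.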
TRPML1 ag: qHTS for Agonists of the Human Mucolipin Transient Receptor Potential 1 (TRPML1) | activation, % (no concentration beside the values) | TRPML1-expressing cells, Ca2+ dye fluorescence, FDSS | 0.12% of 410,000 active | Mucolipin-1 (Homo sapiens), Q9GZU1; in the data active = activation above about 50%; inconclusive = mostly about 30% to 49%; also: 0% is about no effect
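Kinetic FDSS Ca2+ read in Tet-induced TRPML1-DL cells (ABD Ca8 dye plus quencher, 45-90 min RT loading): baseline, then compound, then 110 s agonist window; EC80 agonist 54-4 at 4uM final added afterwards for a 110 s antagonist window.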
Vif-APOBEC3G blk: qHTS for Inhibitors of Vif-A3G Interactions: qHTS | HeLa A3G-eYFP + Vif (tagged APOBEC3G with the HIV-1 protein that degrades it), YFP fluorescence, overnight | Potency, µM (highest dose often 46.1 µM), inactives show top-dose activity, negative = active, actives largely listed as inhibitors | 0.076% of 410,000 active | AID 602310, 2012; also: potency is read from the fitted curve at half-maximal effect; % is scaled to controls: 0 for no effect and ±100 for the full control effect; nearly all actives have a fitted effect of over 60% in size
Target sequence (Q9HC16 whole entry, looked up): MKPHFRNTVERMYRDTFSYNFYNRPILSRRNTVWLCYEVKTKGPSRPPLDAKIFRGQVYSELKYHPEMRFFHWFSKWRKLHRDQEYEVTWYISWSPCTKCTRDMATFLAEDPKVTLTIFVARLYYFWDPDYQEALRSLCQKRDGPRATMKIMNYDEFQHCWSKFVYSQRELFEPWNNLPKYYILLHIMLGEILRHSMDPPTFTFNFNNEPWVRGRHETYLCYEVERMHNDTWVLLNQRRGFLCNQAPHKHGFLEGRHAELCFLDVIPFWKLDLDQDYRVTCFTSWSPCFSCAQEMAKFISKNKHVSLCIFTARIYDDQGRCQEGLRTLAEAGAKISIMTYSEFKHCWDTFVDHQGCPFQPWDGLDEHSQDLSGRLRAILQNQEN
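HeLa cells stably expressing Vif and C-terminally eYFP-tagged A3G, seeded overnight at 37 deg C, then exposed to compound by pintool overnight at 37 deg C. Rise in yellow fluorescence (Ex 488/Em 500-530, Acumen) marks blocked Vif-driven A3G degradation.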
Vif-APOBEC3F blk: qHTS for Inhibitors of Vif-A3F Interactions: qHTS; HeLa A3F-eYFP + Vif (tagged APOBEC3F with the HIV-1 protein that degrades it), YFP fluorescence increase; Potency, µM (top dose mostly 46.1 µM), for the others: at the highest dose activity, negative = active; 0.2% of 390,000 active; AID 602313, 2012; also: potency is read from the fitted curve at half-maximal effect; % of control where 0% means no effect; nearly all actives have a fitted effect of over 65% in size
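Fluorescence increase (Ex 488/Em 500-530) after overnight compound treatment at 37 deg C flags inhibition of Vif-driven A3F-eYFP loss in stable HeLa A3F-eYFP/Vif cells seeded overnight beforehand.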
ALOX12 inh: Primary qHTS assay for inhibitors of human arachidonate 12S-lipoxygenase (ALOX12): Round 2 | Polyunsaturated fatty acid lipoxygenase ALOX12 (Homo sapiens), P18054 | purified 12hLO, xylenol orange hydroperoxide absorbance | Potency, µM (top dose mostly 108 µM), without a hit: top-dose activity change, negative = inhibition, hits mostly inhibitors | 1.1% of 580,000 active | AID 1671190, 2021; also: potency is read from the fitted curve at half-maximal effect; % is scaled to controls: 0 for no effect and ±100 for the full control effect
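Purified human 12hLO at 150 nM in 25 mM Hepes, 0.01% Triton X-100, pH 7.0, preincubated 15 min at room temperature with compound. Reaction started with 40 uM arachidonic acid, 30 min at room temperature. Hydroperoxide measured by Fe-xylenol orange, 573/405 nm absorbance ratio.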
GRP78 ERSR act: qHTS for Inducers of the Endoplasmic Reticulum Stress Response (ERSR) in Human Glioma: qHTS; U87-MG GRP78 promoter luciferase reporter, 16 h; Potency, µM, inactives show at the highest dose activation, hits mostly activators; 0.02% of 420,000 active; also: potency is read from the fitted curve at half-maximal effect; series mostly up to about 76 µM; % of control where 0% means no effect; nearly all actives have a fitted effect of over 35% in size
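ERSR induction read as luciferase luminescence (Bright-Glo, 10 min at room temperature) in stably transfected human U87-MG glioma cells exposed to compounds for 16 h, using GRP78 as sensor.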
* = called active by the depositor; ? = inconclusive; / = no result given; ! = not active in a repeat; [ ] = dose if it differs, or a comment. An excerpt weighted towards active compounds, which were near 1.3% of everything screened. Unless noted, calls follow the shape of the dose curve; as a rule, active = well fitted curve in the direction sought with a large enough effect; inconclusive = small, poorly fitted or top-dose-only effect, or another doubt; inactive = no such curve, though single readings can be large; an effect the other way counts as inactive or inconclusive.

SMILES	TRPML1 inh	TRPML1 ag	Vif-APOBEC3G blk	Vif-APOBEC3F blk	ALOX12 inh	GRP78 ERSR act
Cc1cc(C)nc(SCC(=O)c2ccc(O)c(O)c2)n1	4	1	-11%	-2%	8.9µM*	-3%
Cc1noc(-c2ccc(OC3CN(C(=O)Cc4cccs4)C3)cc2)n1	/	/	/	/	7.1µM*	/
COCCn1cnnc1SCc1csc(-c2cc(Br)ccc2OC)n1	/	/	/	/	16µM*	/
NC(=O)c1cccc2[nH]c([C@H]3CCN(Cc4cccc(Cl)c4)C3)nc12	/	/	/	/	55%[176 µM]	/
COc1ccc(OC)c(/C=C2/Sc3ccccc3C2=O)c1	-12	54*	-6%	-4%	-3%	5%
COc1cc(OC)cc(C(=O)Nc2ccc3oc(-c4ccc(OC)c(Cl)c4)nc3c2)c1	/	/	/	/	11%	/
Cc1cccc2c(C(=O)O)cc(-c3cccs3)nc12	/	/	/	/	-22%	/
S=c1[nH]c2cc(Cl)ccc2s1	-12	0	?	-4%	45µM*!	-5%
O=C(O)c1ccc(Nc2nc(-c3cc4ccccc4oc3=O)cs2)cc1O	2	-1	-8%	-1%	40µM*	3%
Cc1ccc(C)c(N2CCN(C(c3ccccc3)c3nnnn3C(C)(C)C)CC2)c1 (stereo not drawn)	/	86*	/	/	17%	/
COc1cc(C#N)ccc1OCc1ccccc1C#N	/	/	/	/	-3%	/
CCc1ccc2c(c1)C(NC(C)=O)C(=O)N2CCN1CCOCC1 (stereo not drawn)	16	0	0%	-3%	45µM*	-2%
CCCNC(=O)CN1CCN(c2ccc(NC(=O)c3ccc(OC)cc3)cc2C(=O)O)CC1	-28	-1	2%	4%	?	0%
Cc1nc(NC(=O)c2ccccc2)sc1-c1csc(Nc2ccc(C(=O)O)cc2)n1	-2	3	-7%	-11%	-7%	1%
O=C(Nc1ccc(F)c(S(=O)(=O)N2CCOCC2)c1)c1ccccc1-c1ccccc1	/	/	/	/	-20%	/
CC(C)CN(/C=N/c1sc2c(c1C#N)CCCCC2)CC(C)C	-6	0	0%	2%	21%[57.4 µM]	-12%
CC1CCN(C(=O)COc2ncnc3ccc(Br)cc23)CC1	/	/	/	/	13%	/
CCOC(=O)N1CCN(CC(=O)Nc2nc3ccc(OC)cc3s2)CC1	/	/	0%	?	45µM*	0%
CCOC(=O)Cc1csc(NC(=O)c2sc3nc4c(C)cc(C)cc4cc3c2N)n1	17	14	?	25µM*	?	2%
Cc1ccc(Cl)cc1NC(=O)CCNS(=O)(=O)/C=C/c1ccccc1	/	/	/	/	23%	/
O=C1c2ccccc2NC(c2cn[nH]c2-c2ccccc2)N1O (stereo not drawn)	-58*	2	-1%	6%	-1%	-2%
CNc1nc(-c2c[nH]c3ccccc23)cs1	3	0	-7%	4%	?	-5%
Cc1cc(C)c(NC(=O)Cn2c(=O)n(Cc3ccc(C(=O)NCc4ccco4)cc3)c(=O)c3sccc32)c(C)c1	-1	0	8.9µM*	?	?	-9%
Cc1cccc(OCC(=O)NCCc2nc3ccccc3[nH]2)c1C	18	3	-1%	-1%	9%	-4%
O=c1c(C(c2c(O)nc3n(c2=O)CCS3)c2cccc3ccccc23)c(O)nc2n1CCS2	-7	2	1%	-5%	32µM*	-3%
SMILES	TRPML1 inh	TRPML1 ag	Vif-APOBEC3G blk	Vif-APOBEC3F blk	ALOX12 inh	GRP78 ERSR act
Cc1cc2oc(C(=O)NCC(c3cccs3)N3CCCCCC3)cc(=O)c2cc1Cl (stereo not drawn)	/	/	/	/	-5%	/
O=S(=O)(c1ccc(Cl)cc1)c1ccc(-c2ccc(S(=O)(=O)c3ccc(Cl)cc3)cc2)cc1	/	/	/	/	11µM*	/
CCCCCCCCCCCCCCCC[N+](C)(C)Cc1ccc(F)cc1	4	1	-14%	-5%	45µM*	-10%
N#Cc1c(N)nc(SCc2ccncc2)c(C#N)c1-c1cccs1	-5	0	-17%	-7%	18%	-4%
CC[n+]1c(C=C2C=C(C)OC(C)=C2)sc2ccccc21	2	0	5.6µM*	?	-19%	-3%
CCN(C(=O)CCc1ccccc1)C1CC(=O)NC1=O (stereo not drawn)	/	/	/	/	6%	/
CCCCCC(=O)N1C[C@@H](O)[C@H](n2cc(COC(=O)c3ccccc3)nn2)C[C@@H]1c1ccc(C)cc1	7	4	-1%	-4%	?	-2%
N#CC1=C(N)OC2=C(C(=O)CC(c3ccc(Cl)cc3)C2)C1c1ccccc1Cl (stereo not drawn)	/	/	/	/	16µM*	/
O=C(Cc1n[nH]c(=O)c2ccccc12)NCC(=O)N1CCN(c2ccccc2)CC1	/	/	/	/	11µM*	/
CN(Cc1ccccc1)C(=O)c1cc(-c2ccc(F)cc2)n[nH]1	/	/	/	/	3%	/
Cc1nc2ccc(C(=O)OCC(=O)NC(=O)NC(C)C)cc2nc1C	/	/	/	/	2%	/
Oc1c(Br)cc(Br)cc1C=NCc1ccc(F)cc1	-9	2	2%	-12%	40µM*	-5%
COc1ccc(N2CCN(C(c3ccccc3)c3nnnn3C(C)(C)C)CC2)cc1 (stereo not drawn)	/	2	/	/	?	/
Cc1cc(C)n(Cc2n[nH]c(=S)n2Cc2ccccc2)n1	-2	-1	0%	-20%	?	-1%
COC(=O)c1cc(-c2ccco2)nc2ccccc12	/	/	/	/	14µM*	/
C=CCNCc1cccc(OC)c1OCC	/	/	/	/	-26%	/
CC(=O)N1CCN(C(=O)c2cc(-c3ccco3)nc3ccccc23)CC1	/	/	/	/	-101%	/
Cc1ccc(CCN2CCCCC23Cc2ccccc2CN(C(=O)CCC(=O)O)C3)cc1 (stereo not drawn)	/	/	/	/	32µM*	/
Nc1ccc(C(=O)OCCc2ccccc2)cc1	4	1	-4%	0%	-5%	-7%
COc1cc2c3cc1OCc1c(O)c(OC)cc4c1C(Cc1ccc(cc1)Oc1cc(ccc1O)CC3N(C)CC2)N(C)CC4 (stereo not drawn)	-7	0	0%	/	/	-5%
O=C(Nc1ccc(N2CCCCC2)cc1)c1ccc2ccccc2n1	?	87*	2%	-1%	-1%	5%
CCOc1ccc(C(C)NC(=S)NCc2ccc(F)cc2)cc1 (stereo not drawn)	-16	0	4%	1%	?	-3%
COc1ccc(C(=O)c2sc3nc(-c4ccc(C)cc4)cc(C(F)(F)F)c3c2N)cc1	32	12	8.9µM*	1.3µM*	-13%	-2%
COCCn1c(C)cc(C(=O)CSc2nnc(Nc3cccc(C)c3)s2)c1C	/	/	/	/	-2%	/

Bioassay records as filed in PubChem.
